KCNQ2 pot = potentiators of rat KCNQ2 potassium channel | Potassium voltage-gated channel subfamily KQT member 2 (Rattus norvegicus), O88943 | CHO-K1 KCNQ2, FluxOR thallium flux fluorescence; stronger effect = higher value | B-score at 10 µM | 310,000 tested, 0.54% active | AID 2239, 2010;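 active = fluorescence ratio B-score at least 3 SD of library B-scores, with initial fluorescence B-score within 3 of them, cut at about 5.3 in these data; same plate scores as AID 2156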;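 also: B-score of peak minus minimum over baseline fluorescence ratio after K+ and Tl+ stimulus; positive B-score means potentiation of KCNQ2 with more thallium influx and brighter signal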
Target sequence (O88943 whole entry, looked up): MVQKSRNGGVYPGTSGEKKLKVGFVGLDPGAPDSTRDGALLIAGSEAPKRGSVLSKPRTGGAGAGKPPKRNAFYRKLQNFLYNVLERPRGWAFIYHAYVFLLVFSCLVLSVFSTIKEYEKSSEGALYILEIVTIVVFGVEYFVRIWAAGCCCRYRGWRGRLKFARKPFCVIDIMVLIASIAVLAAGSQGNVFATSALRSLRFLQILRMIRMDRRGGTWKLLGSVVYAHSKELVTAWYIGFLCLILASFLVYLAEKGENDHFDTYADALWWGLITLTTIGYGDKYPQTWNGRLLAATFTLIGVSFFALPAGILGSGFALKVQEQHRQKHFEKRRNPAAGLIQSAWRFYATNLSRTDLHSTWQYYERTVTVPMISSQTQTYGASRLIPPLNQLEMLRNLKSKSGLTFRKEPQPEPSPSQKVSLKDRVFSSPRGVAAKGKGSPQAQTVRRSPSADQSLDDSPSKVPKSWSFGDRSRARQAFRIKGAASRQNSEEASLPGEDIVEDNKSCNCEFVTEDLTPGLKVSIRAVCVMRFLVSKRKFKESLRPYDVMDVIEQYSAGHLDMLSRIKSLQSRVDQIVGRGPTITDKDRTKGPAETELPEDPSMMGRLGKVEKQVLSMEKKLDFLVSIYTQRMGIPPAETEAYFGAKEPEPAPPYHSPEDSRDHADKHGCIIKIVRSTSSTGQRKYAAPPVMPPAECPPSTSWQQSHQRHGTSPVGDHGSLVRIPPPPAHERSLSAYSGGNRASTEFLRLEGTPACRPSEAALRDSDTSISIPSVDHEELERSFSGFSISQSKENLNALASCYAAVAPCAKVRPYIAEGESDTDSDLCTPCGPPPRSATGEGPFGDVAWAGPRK
KCNQ2 inh = rat KCNQ2 potassium channel inhibitors, primary screen, cell-based, CHO-K1, FluxOR thallium flux, B-score. 20 min; stronger effect = lower value. B-score at 10 µM. 310,000 tested, 1.1% active;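 active = fluorescence ratio B-score at most minus 3 library SDs, with starting brightness B-score within 2 library SDs, cut at about -5.5 in these data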
Starred values were filed as active, the others as inactive. A selection: hits, their analogues and other compounds. The true share with any hit is near 1.6%.

Screening O=C(CC(=O)c1ccccc1)Nc1ccccn1 returned KCNQ2 pot 0.7 and KCNQ2 inh inactive.
For COc1ccccc1N1CCN(C(=O)C(C)N(c2ccccc2)S(C)(=O)=O)CC1 (centres undefined) the results were KCNQ2 pot -5.69 and KCNQ2 inh -5.69*.
`CCC(C)NC(=O)CS(=O)Cc1nc(-c2ccccc2C)oc1C` (centres undefined) gave KCNQ2 inh inactive.
`COc1ccc(N/N=C(\C=N\O)C(=O)c2ccc(OC)cc2)cc1` gave KCNQ2 inh inactive.
For Cc1sc2nc(C(C)C)nc(SCC(=O)N3c4ccccc4CC3C)c2c1C (centres undefined) the results were KCNQ2 pot 2.37 and KCNQ2 inh inactive.
COc1ccc(Cl)cc1NC(=O)CC1CCCC1 was read as KCNQ2 inh inactive.
For Cc1ccc(N/C=C2\C(=O)C3(C)CCC2C3(C)C)cc1C (centres undefined) the results were KCNQ2 pot -6.46 and KCNQ2 inh -6.46*.
Screening CCOC(=O)C1=C(C)Nc2nc(=S)[nH]n2C1c1ccc(Cl)cc1 (centres undefined) returned KCNQ2 inh inactive.
`COc1ccc(/C=C2\N=C(c3ccc(C)cc3)OC2=O)cc1` gave KCNQ2 inh inactive.
CCCc1nc(SCC(=O)N2CCCCCC2)c2c(=O)n(C)c(=O)n(C)c2n1 was read as KCNQ2 pot 19* and KCNQ2 inh inactive.
`Cc1ccc(S(=O)(=O)N2CCC(C(=O)OCC(=O)N(Cc3ccccc3)C(C)(C)C)CC2)cc1C` gave KCNQ2 pot -6.52 and KCNQ2 inh -6.52*.
Cc1cccc(Oc2c(C=O)c3ccccc3n2C)c1 was read as KCNQ2 pot -6.54 and KCNQ2 inh -6.54*.
Cc1ccnc(NS(=O)(=O)c2ccc(N3C(=O)C4CCCCC4C3=O)cc2)n1 (centres undefined) was read as KCNQ2 inh inactive.
COc1ccc(O)c(C(=O)c2cc(C(=O)NCCc3ccccc3)c(=O)n(CCc3ccccc3)c2)c1 was read as KCNQ2 inh inactive.
O=C(c1ccc(Cl)c(S(=O)(=O)N2CCCCCC2)c1)N1CCCCC1 was read as KCNQ2 pot 2.76 and KCNQ2 inh inactive.
Screening O=C1NC2(CCCc3ccccc32)C(=O)N1Cc1nnc(-c2ccccc2Br)o1 (centres undefined) returned KCNQ2 inh inactive.
For COc1ccc(OC)c(NC(=O)c2[nH]c(C)c(C(C)=O)c2C)c1 the results were KCNQ2 pot 0.07 and KCNQ2 inh inactive.
For CCN(CCO)c1ccc(NC(=S)Nc2cccc(S(=O)(=O)N(C)C)c2)cc1 the results were KCNQ2 pot -6.73 and KCNQ2 inh -6.73*.
Screening COc1cc2c(cc1OC)C(C)N(S(=O)(=O)c1cccs1)CC2 (centres undefined) returned KCNQ2 pot 1.16 and KCNQ2 inh inactive.
For Cc1cc(N/N=C2\CC(C)CC(C)(C)C2)nc2ccccc12 (centres undefined) the results were KCNQ2 pot -5.57 and KCNQ2 inh -5.57*.
For Cc1ccc(S(=O)(=O)N2CCN(Cc3ccco3)CC2)cc1C the results were KCNQ2 inh inactive.
`O=C(NS(=O)(=O)c1ccc(Cl)s1)c1ccccc1` gave KCNQ2 pot 0.19 and KCNQ2 inh inactive.
COc1ccc(CN(C)C(c2ccccc2)c2nnnn2-c2ccccc2C)c(OC)c1C (centres undefined) was read as KCNQ2 pot -6.04 and KCNQ2 inh -6.04*.
`COc1ccc(C2CC(c3cccs3)=Nc3ccccc3S2)cc1` (centres undefined) gave KCNQ2 pot -5.96 and KCNQ2 inh -5.96*.
`CC1(c2nnc(-c3cccc(Cl)c3)o2)CC(c2c(Cl)cccc2Cl)=NO1` (centres undefined) gave KCNQ2 pot -5.61 and KCNQ2 inh -5.61*.
COc1ccc(C[C@H]2CN3C(=NC[C@@H]3Cc3ccc(O)cc3)N2CCNC(=O)c2ccc(C)c(Br)c2)cc1 was read as KCNQ2 inh inactive.
Screening O=C(CSc1ncn[nH]1)Nc1ccc([N+](=O)[O-])cc1Br returned KCNQ2 inh inactive.
`Cc1[nH]c(C(=O)O)c(C#N)c1C(=O)c1ccccc1` gave KCNQ2 inh inactive.
`Cc1cc(C(F)(F)F)cc(NNC(=O)NC(=O)c2ccccc2Cl)n1` gave KCNQ2 inh inactive.
`COc1cc(/C=N/NC2=NS(=O)(=O)c3ccccc32)cc(OC)c1OC` gave KCNQ2 pot 1.07 and KCNQ2 inh inactive.
Screening COc1ccc(-n2c(=O)c3c4c(sc3n(CC(=O)NCC3CCCO3)c2=O)CCCC4)c(OC)c1 (centres undefined) returned KCNQ2 inh inactive.
`COc1ccc(-c2nnc(Nc3nc4c(OC)cccc4s3)o2)cc1` gave KCNQ2 pot 5.45* and KCNQ2 inh inactive.
`O=C(CCC(=O)N1CCN(S(=O)(=O)c2ccc(Cl)cc2)CC1)Nc1ccc(Cl)cc1Cl` gave KCNQ2 pot 0.1 and KCNQ2 inh inactive.
`Cc1ccc(C(=O)Nc2ccccc2C(=O)N2CC3(C)CC2CC(C)(C)C3)cc1` (centres undefined) gave KCNQ2 pot -6.06 and KCNQ2 inh -6.06*.
For Cc1cc(Nc2cccc([N+](=O)[O-])c2)c2cccc(C)c2n1 the results were KCNQ2 inh inactive.
Screening Cc1ccc(S(=O)(=O)NCC2COc3ccccc3O2)cc1 (centres undefined) returned KCNQ2 inh inactive.
Screening CCOC(=O)C1=C(c2ccccc2)NC(=O)NC1c1ccc(OC)c(OC)c1 (centres undefined) returned KCNQ2 inh inactive.
CC1(C)C(=S)N(Cc2ccccc2)c2ccccc21 was read as KCNQ2 pot -6.58 and KCNQ2 inh -6.58*.
CC(Oc1ccccc1)C(=O)Nc1cccc(-c2nc3ccccc3[nH]2)c1 (centres undefined) was read as KCNQ2 pot -5.57 and KCNQ2 inh -5.57*.
For CC(C)N1CC(C(=O)Nc2cccc([N+](=O)[O-])c2)CC1=O (centres undefined) the results were KCNQ2 pot 1.11 and KCNQ2 inh inactive.
Screening Cc1nn(C(C)(C)C)c(OC(=O)c2cccs2)c1Sc1ccccc1 returned KCNQ2 pot -7.98 and KCNQ2 inh -7.98*.
`COc1ccccc1N1CCN(c2nc(C)cc(C)c2C#N)CC1` gave KCNQ2 pot -5.9 and KCNQ2 inh -5.9*.
`COc1ccc(C(C)=O)cc1CSc1nc2ccccc2c(=O)n1-c1ccccc1` gave KCNQ2 inh inactive.
For COc1cccc(OCc2cc(C(=O)NCC3CCCCC3)no2)c1 the results were KCNQ2 inh inactive.
Screening COc1cc(OC)cc(C(=O)NCCCCc2ccccc2)c1 returned KCNQ2 pot -8.22 and KCNQ2 inh -8.22*.
COc1ccc(-c2ccc(/C=N/NC(=O)Cc3nnc(N)s3)o2)cc1Cl was read as KCNQ2 pot -7.42 and KCNQ2 inh -7.42*.
Screening CCCN(Cc1cc(=O)[nH]c2ccccc12)C(=O)CC returned KCNQ2 pot 0.51 and KCNQ2 inh inactive.
O=c1[nH]cc(S(=O)(=O)N2CCOCC2)c(=O)[nH]1 was read as KCNQ2 inh inactive.
COc1ccccc1N1CCN(S(=O)(=O)c2cc(-c3cc(C)no3)ccc2C(C)C)CC1 was read as KCNQ2 pot -6 and KCNQ2 inh -6*.
`CN(C)/C=C1\NC(=S)N(c2ccc(Cl)cc2)C1=O` gave KCNQ2 inh inactive.
For COCCCC/C(=N\OCCN)c1ccc(C(F)(F)F)cc1 the results were KCNQ2 pot 0.01 and KCNQ2 inh inactive.
OC(c1ccccc1)(c1ccc(F)cc1)C(c1ccccc1)N1CCOCC1 (centres undefined) was read as KCNQ2 pot -5.72 and KCNQ2 inh -5.72*.

High-throughput results deposited in PubChem by Johns Hopkins Ion Channel Center.
